# Measured values published in PubChem BioAssay (NCATS).
# A number with no mark means an inactive call. Inconclusive results are not listed. Where a call stands in place of a potency, no number is given. Activity calls are given as the source filed them. Unless noted, the call rests on the fitted dose curve; in most records, active means well fitted curve in the direction sought with a large enough effect; inconclusive means small, poorly fitted or top-dose-only effect, or another doubt; inactive means no such curve, though single readings can be large; an effect the other way counts as inactive or inconclusive.
# Experiments:
# [1] = Confirmation and Secondary Assay for Modulators of Hemoglobin Beta Chain Splicing at IVS2 705 locus (AID 930);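 further: HeLa cells stably expressing the EGFP-705 splicing reporter; GFP fluorescence per well restored by corrected splicing of the IVS2-705 intron in EGFP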
# Method in brief: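 Assay measures total GFP intensity per well in HeLa EGFP-705 cells after 2 days with compound; mis-splicing normally truncates EGFP, so fluorescence indicates corrected splicing.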
# [2] = target: Cytochrome P450 2D6 (Homo sapiens) (UniProt P10635); test: qHTS Assay for Inhibitors and Substrates of Cytochrome P450 2D6 (AID 891);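 further: luciferin methyl ether substrate demethylated by CYP2D6 with NADPH regeneration; nearly all actives have a fitted effect of over 60% in size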
# Method in brief: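 Human CYP2D6 (5 nM) with 30 uM Luciferin-ME EGE (at Km) in 100 mM KPO4, compound preincubated 10 min, then NADPH regeneration system for 60 min at room temperature. Luciferin read by luminescence; normalized to 1.43 uM quinidine.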
# [3] = target: Lysosomal acid glucosylceramidase (Homo sapiens) (UniProt P04062); test: Glucocerebrosidase-p2 (AID 348; in the data active means potency below about 10 µM; further: potency means the concentration at half of the fitted maximal effect); details: purified GBA, blue fluorogenic substrate, 40 min
# Method in brief: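 Compounds titrated from 0.6 nM upwards against 0.2 nM enzyme in pH 5.9 citric acid/KH2PO4, taurocholate, tween-20; blue fluorogenic substrate 80 uM, 40 min room temperature, stopped and read Ex 365/Em 440 for AC50.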
# [4] = Confirmatory qHTS for activators (rescue) of SARS-CoV-2 Cytopathic Effect (CPE) (AID 1508606; calls by dose curve; further: potency means the concentration at half of the fitted maximal effect; nearly all actives have a fitted effect of over 70% in size)
# [5] = target: Nuclear receptor subfamily 1 group I member 3 (Homo sapiens) (UniProt Q14994); test: Primary qHTS for antagonist of constitutive androstane receptor (CAR) against the NCATS DSHEA and TCM libraries (AID 1794836);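 further: HepG2 cells stably expressing hCAR with CYP2B6 luciferase reporter stimulated by CITCO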
# Method in brief: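 HepG2-CYP2B6-hCAR cells, attached 5 h, given compounds plus CITCO agonist […], incubated 24 h at 37 C. Luciferase luminescence read, multiplexed with CellTiter-Fluor viability (Ex/Em 405/540 nm).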
# [6] = target: Cytochrome P450 2C9 (Homo sapiens) (UniProt P11712); test: qHTS for inhibitors of CYP2C9 against the NCATS DSHEA and TCM libraries (AID 1919973);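 further: luminogenic pro-luciferin CYP2C9 substrate turned into luciferin with NADPH regeneration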
# Method in brief: (§1)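 Luminescent P450-Glo format: compounds preincubated 15 min with enzyme and luciferin substrate, reaction run 30-45 min after NADPH regeneration solution. Intraplate controls: ketoconazole for CYP3A4 and CYP2C19, sulfaphenazole for CYP2C9.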
# [7] = target: Cytochrome P450 2C19 (Homo sapiens) (UniProt P33261); test: qHTS for inhibitors of CYP2C19 against the NCATS DSHEA and TCM libraries (AID 1919974);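 further: luminescence from luciferin released by CYP2C19 oxidation of a pro-luciferin substrate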
# Method in brief: as §1
# [8] = KB-8-5-11 P-gp reporter qHTS against the NCATS DSHEA and TCM libraries (AID 1919977)
# Method in brief: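 Cells were seeded, allowed ~4 h to attach, dosed by pin tool (substance titrations), incubated ~72 h at 37C, then lysed with CellTiter-Glo for 30 min at room temperature before luminescence reading.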
# [9] = Dual reporter qHTS for agonist of Pregnane X Receptor (hPXR) against the NCATS DSHEA and TCM libraries: Fluorescence readout (AID 1920058)
# Method in brief: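 hPXR-Luc HepG2 cells, 2000/well in charcoal-stripped serum, attached 5 h, dosed for ~24 h at 37 °C. Fluorescence read is CellTiter-Fluor viability (Ex/Em 405/540 nm); rifampicin positive, tetraoctyl ammonium bromide (92 µM) cytotoxicity controls.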
# [10] = target: Phosphoglycerate kinase, glycosomal (Trypanosoma brucei brucei) (UniProt P07378); test: qHTS Validation Assay to Find Inhibitors of Phosphoglycerate Kinase (AID 504547)
# Method in brief: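 PGK activity was coupled to GAPDH (100nM final), which generates the unstable substrate 1,3-bisphosphoglycerate in-well. Reactions ran 60 minutes at room temperature in 100mM TEA pH 7.6, 5mM MgCl2, 0.01% Tween-20, then Kinase-Glo Plus luminescence was read.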
# [11] = target: phosphoglycerate mutase (Leishmania major) (UniProt Q4Q090); test: qHTS Validation Assay to Find Inhibitors of Phosphoglycerate Mutase (AID 504548)
# Method in brief: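 Luminescent end-point read-out via Kinase-GloPlus after a 10-minute development. Reaction: 1.25nM Leishmania major PGAM with substrate and compound, 45 minutes at room temperature in TEA buffer (pH 7.6) with MgCl2 and Tween-20.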
# [12] = Inducers of the Endoplasmic Reticulum Stress Response (ERSR) in human glioma: Validation (AID 504836)
# Method in brief: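 Stably transfected U87-MG glioma cells carrying a GRP78-based luciferase sensor; 16 h compound incubation. Luminescence end-point read 10 min after Bright-Glo addition at room temperature.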
# [13] = qHTS for Inhibitors of ATXN expression: Validation of Cytotoxic Assay (AID 588349)
# Method in brief: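 HEK293 cells treated with titrated compound for 72 hr at 37 degrees C; viability read as intracellular ATP by CellTiter Glo luminescence.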
# [14] = qHTS for Inhibitors of ATXN expression: Validation (AID 588378); further: nearly all actives have a fitted effect of over 75% in size
# Method in brief: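 Validation of ATXN2 expression inhibitors uses a cell-based luciferase fusion reporter in HEK293 cells, with 24 h compound exposure and paired viability (fluorescence) and reporter (luminescence) end-point reads.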
# [15] = target: Glucagon-like peptide 1 receptor (Homo sapiens) (UniProt P43220); test: qHTS of GLP-1 Receptor Agonists: LOPAC Validation (AID 624148);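 further: higher luminescence signal means agonism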
# Method in brief: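 HEK293 cells stably co-expressing GLP-1R and a cAMP-responsive luciferase reporter, plated 12 hours before compound, then incubated 4-6 hr at 37 deg C. Luminescence read 12 min after detection reagent.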
# [16] = qHTS of Nrf2 Activators: LOPAC Validation (AID 624149)
# Method in brief: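 AREc32_Fluc cells, 1000/well in OPTI-MEM with 5% FBS, grown overnight, then exposed to compounds for 24 hr at 37 deg C, 5% CO2. ARE-driven firefly luciferase read by Steady-Glo luminescence after 30 min at RT.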
# [17] = HTS Assay for Allosteric Antagonists of the Human D2 Dopamine Receptor: Hit Validation in HTRF (AID 624455);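 further: stable D1 dopamine receptor cell line scored for blocking the D1 response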
# Method in brief: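 Hit validation in cells stably expressing the D1 dopamine receptor, run in HTRF format. Compounds were tested for their ability to inhibit the D1-mediated response.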
# [18] = Primary qHTS for small molecule stabilizers of the endoplasmic reticulum resident proteome: Secreted ER Calcium Modulated Protein (SERCaMP) assay (AID 1508630)
# Method in brief: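 GLuc-SERCaMP-expressing SH-SY5Y cells, pretreated 16 h with compound, are challenged with thapsigargin to empty ER calcium stores; after 4 h, coelenterazine is added directly to the medium and luminescence is imaged.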
# CP203 = test: qHTS profiling for inhibitors of Plasmodium falciparum proliferation (AID 504749); further: nearly all actives have a fitted effect of over 60% in size; details: P. falciparum in erythrocytes, SYBR Green DNA, 72 h; series mostly up to 28.7 µM
# Method in brief: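 P. falciparum-infected erythrocytes (0.3% parasitemia, 2.5% hematocrit) incubated with compound 72 h at 37 C, 5% CO2. Parasite DNA detected by SYBR Green after lysis, overnight at room temperature; normalised to 0.29 uM artemisinin and DMSO.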
# [19] = qHTS Assay for Identification of Small Molecule Antagonists for Thrombopoietin (TPO) Signaling Pathway (AID 918); details: TPO-dependent cell signaling reporter, antagonist mode; further: potency means the concentration at half of the fitted maximal effect; nearly all actives have a fitted effect of over 60% in size
# Method in brief: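 Murine Ba/F3 cells expressing human TPO receptor and a Glycoprotein IIb promoter-luciferase reporter, IL-3-starved overnight, treated with compound plus TPO at EC50 (26 pM final). After 24 h at 37 C, luminescence read to detect inhibitors.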
# Sequence of Phosphoglycerate kinase, glycosomal (Trypanosoma brucei brucei) (P07378 whole entry, looked up): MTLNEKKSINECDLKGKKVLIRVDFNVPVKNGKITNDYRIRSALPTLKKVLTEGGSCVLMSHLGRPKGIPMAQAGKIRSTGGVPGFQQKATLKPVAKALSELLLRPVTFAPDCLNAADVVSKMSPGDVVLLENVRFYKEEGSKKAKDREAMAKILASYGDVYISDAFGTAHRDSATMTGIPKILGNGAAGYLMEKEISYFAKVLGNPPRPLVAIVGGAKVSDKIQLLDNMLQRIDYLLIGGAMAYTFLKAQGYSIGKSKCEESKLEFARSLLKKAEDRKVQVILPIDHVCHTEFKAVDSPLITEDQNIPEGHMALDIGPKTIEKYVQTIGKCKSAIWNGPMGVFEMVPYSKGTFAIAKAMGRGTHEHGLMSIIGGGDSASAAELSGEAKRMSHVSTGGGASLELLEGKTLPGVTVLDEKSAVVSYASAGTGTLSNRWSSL
# Sequence of phosphoglycerate mutase (Leishmania major) (Q4Q090 1-553): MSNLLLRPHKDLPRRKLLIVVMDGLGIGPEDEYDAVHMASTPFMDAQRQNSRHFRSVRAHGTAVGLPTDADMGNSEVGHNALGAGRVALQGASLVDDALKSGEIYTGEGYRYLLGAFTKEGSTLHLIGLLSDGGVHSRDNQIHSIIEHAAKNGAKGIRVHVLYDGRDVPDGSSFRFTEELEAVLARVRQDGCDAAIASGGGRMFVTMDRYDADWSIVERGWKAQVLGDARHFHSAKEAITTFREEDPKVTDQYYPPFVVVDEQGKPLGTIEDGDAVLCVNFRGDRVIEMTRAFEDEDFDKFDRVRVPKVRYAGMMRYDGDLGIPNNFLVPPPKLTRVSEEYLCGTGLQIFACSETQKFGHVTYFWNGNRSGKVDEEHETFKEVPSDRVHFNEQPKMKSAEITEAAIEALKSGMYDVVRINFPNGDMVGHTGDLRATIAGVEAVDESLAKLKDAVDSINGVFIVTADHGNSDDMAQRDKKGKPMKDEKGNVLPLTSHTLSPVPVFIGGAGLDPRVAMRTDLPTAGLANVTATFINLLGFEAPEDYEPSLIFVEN
# Sequence of Glucagon-like peptide 1 receptor (Homo sapiens) (P43220 whole entry, looked up): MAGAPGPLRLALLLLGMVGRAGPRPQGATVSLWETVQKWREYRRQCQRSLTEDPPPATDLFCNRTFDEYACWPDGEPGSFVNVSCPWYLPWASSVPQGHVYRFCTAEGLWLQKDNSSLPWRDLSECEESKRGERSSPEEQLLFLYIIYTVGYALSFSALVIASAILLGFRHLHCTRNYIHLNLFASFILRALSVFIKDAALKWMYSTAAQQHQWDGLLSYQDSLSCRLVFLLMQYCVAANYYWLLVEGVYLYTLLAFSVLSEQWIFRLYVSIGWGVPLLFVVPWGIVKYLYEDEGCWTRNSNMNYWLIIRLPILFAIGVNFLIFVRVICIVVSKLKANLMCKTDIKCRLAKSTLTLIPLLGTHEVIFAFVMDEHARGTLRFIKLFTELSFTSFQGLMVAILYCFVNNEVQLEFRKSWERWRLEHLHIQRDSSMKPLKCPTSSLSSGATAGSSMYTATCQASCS
# Sequence of Nuclear receptor subfamily 1 group I member 3 (Homo sapiens) (Q14994 whole entry, looked up): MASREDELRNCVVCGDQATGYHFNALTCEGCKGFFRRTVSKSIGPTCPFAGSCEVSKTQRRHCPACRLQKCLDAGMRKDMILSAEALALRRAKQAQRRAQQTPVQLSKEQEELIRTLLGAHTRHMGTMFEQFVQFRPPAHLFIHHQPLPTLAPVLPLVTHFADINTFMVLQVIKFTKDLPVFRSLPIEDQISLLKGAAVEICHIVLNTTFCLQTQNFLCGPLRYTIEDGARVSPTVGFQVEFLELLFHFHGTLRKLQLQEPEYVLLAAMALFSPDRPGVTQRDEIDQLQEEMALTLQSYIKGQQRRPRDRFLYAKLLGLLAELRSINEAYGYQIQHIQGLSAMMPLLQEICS
# Sequence of Lysosomal acid glucosylceramidase (Homo sapiens) (P04062 whole entry, looked up): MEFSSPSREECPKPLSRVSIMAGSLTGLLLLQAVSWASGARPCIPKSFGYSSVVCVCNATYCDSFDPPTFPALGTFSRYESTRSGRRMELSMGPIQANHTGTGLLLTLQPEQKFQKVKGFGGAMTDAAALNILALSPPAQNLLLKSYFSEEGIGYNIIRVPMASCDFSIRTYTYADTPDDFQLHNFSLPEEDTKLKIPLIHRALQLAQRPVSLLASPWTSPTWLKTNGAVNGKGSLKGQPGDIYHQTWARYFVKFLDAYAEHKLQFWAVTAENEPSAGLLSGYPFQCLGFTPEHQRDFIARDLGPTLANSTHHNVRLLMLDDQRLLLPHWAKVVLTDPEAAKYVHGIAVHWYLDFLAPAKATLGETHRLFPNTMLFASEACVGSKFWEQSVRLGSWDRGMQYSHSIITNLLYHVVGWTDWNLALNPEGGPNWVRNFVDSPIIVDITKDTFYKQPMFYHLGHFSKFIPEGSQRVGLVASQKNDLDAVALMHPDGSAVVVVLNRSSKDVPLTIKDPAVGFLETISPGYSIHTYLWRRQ
# Sequence of Cytochrome P450 2D6 (Homo sapiens) (P10635 whole entry, looked up): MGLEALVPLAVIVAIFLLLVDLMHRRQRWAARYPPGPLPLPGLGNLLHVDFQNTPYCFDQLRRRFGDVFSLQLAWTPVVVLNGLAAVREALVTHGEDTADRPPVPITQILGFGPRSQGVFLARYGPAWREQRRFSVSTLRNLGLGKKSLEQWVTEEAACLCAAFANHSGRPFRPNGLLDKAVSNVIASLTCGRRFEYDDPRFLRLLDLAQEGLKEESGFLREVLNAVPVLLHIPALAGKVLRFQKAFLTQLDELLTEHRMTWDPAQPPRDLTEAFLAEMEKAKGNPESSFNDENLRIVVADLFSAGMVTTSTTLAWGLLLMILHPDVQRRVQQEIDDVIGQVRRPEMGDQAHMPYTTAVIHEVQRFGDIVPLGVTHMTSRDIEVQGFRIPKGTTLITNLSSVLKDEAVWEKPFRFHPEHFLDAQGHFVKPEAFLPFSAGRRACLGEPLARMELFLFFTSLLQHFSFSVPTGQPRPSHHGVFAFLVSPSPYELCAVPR
# Sequence of Cytochrome P450 2C19 (Homo sapiens) (P33261 whole entry, looked up): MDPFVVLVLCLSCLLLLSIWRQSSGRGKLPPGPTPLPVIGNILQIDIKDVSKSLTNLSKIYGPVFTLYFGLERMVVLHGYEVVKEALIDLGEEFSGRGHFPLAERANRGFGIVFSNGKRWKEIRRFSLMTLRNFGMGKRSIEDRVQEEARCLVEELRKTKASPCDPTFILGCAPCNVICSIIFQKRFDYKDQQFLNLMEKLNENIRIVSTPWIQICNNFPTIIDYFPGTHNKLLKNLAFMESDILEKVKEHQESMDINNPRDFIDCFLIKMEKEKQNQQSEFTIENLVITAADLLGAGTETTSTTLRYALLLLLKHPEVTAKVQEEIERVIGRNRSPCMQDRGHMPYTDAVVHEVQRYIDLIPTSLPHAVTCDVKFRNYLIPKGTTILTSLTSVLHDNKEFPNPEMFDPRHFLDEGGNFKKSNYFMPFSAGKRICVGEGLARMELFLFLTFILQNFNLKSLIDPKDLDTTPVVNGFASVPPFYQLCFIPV
# Sequence of Cytochrome P450 2C9 (Homo sapiens) (P11712 whole entry, looked up): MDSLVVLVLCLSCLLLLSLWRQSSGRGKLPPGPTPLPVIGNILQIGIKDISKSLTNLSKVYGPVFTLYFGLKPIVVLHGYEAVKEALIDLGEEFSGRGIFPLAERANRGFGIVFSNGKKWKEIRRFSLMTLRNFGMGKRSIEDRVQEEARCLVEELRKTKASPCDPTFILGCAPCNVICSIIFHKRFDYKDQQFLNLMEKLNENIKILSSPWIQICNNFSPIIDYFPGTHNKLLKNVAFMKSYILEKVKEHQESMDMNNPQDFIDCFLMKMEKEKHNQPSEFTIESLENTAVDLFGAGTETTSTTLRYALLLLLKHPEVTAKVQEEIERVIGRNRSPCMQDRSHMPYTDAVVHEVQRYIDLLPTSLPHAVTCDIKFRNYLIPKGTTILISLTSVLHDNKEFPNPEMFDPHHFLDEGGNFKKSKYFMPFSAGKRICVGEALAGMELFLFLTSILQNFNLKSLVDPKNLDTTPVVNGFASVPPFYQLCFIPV
smiles,measurement,setting,value
CN(C)C1C(=O)C(C(N)=O)=C(O)[C@@]2(O)C(=O)C3=C(O)c4c(O)ccc(Cl)c4[C@](C)(O)C3CC12 (stereo partly specified),Potency,[1],inactive
CN(C)[C@@H]1C(=O)C(C(N)=O)=C(O)[C@]2(O)C(=O)C3=C(O)c4c(O)cccc4[C@@](C)(O)[C@@H]3C[C@@H]12,Potency,[2],inactive
CC(C)(O)/C=C\C(=O)[C@](C)(O)[C@H]1[C@H](O)C[C@]2(C)[C@@H]3CC=C4[C@@H](C=C(O)C(=O)C4(C)C)[C@]3(C)C(=O)C[C@@]12C,Potency,[3],> 11.4 µM
CCCCCCC(C)(C)c1cc(O)c2c(c1)OC(C)(C)C1CC=C(CO)C[C@H]21 (stereo partly specified),Potency,[4],10 µM (active)
N#CC(O[C@@H]1O[C@H](CO[C@@H]2O[C@H](CO)[C@@H](O)[C@H](O)[C@H]2O)[C@@H](O)[C@H](O)[C@H]1O)c1ccccc1 (stereo partly specified),Potency,[5],inactive
same,Potency,[6],inactive
same,Potency,[7],inactive
same,Potency,[8],inactive
same,outcome,[9],inactive
C[C@H]1C2Cc3ccc(O)cc3[C@]1(C)CCN2CC1CC1,outcome,[10],inactive
same,outcome,[11],inactive
same,outcome,[12],inactive
same,outcome,[13],inactive
same,outcome,[14],inactive
same,outcome,[15],inactive
same,outcome,[16],inactive
same,outcome,[17],inactive
CC[C@@H](CO)NC(=O)[C@H]1C=C2c3cccc4c3c(cn4C)C[C@H]2N(C)C1,outcome,[18],inactive
O=C1/C(=C\c2ccccc2)C[C@@]2(O)[C@H]3Cc4ccc(O)c5c4[C@@]2(CCN3CC2CC2)[C@H]1O5,outcome,[18],inactive
CC(C)(O)C1C2OC(=O)C1[C@]1(O)C[C@H]3O[C@]34C(=O)O[C@H]2[C@]14C (stereo partly specified) (tested in a mixture with another compound),Potency,CP203,inactive
CCCCN1C2CCC1CC(OC(c1ccc(F)cc1)c1ccc(F)cc1)C2 (stereo unspecified),Potency,[19],10 µM (active)
NCC#Cc1ccccc1,Potency,[19],6.31 µM (active)
CC12CCC3C(CCC4=C(O)C(=O)CCC43C)C1CCC2=O (stereo unspecified),outcome,[10],inactive
same,outcome,[11],inactive
same,outcome,[12],inactive
same,outcome,[13],inactive
same,outcome,[14],inactive
same,outcome,[15],inactive
same,outcome,[16],inactive
same,outcome,[17],inactive
CNC(C)[C@@H](O)c1ccc(O)cc1 (stereo partly specified),Potency,CP203,inactive
